# Experimental data published in the supplement of paper PMC6411743.
# ± gives the standard deviation of the averaged measurements. Of roughly 5,400 targets only a part is listed; those with the largest changes were picked by preference.
# Compound: Nc1nc2c(ncn2[C@@H]2O[C@H](COP(=O)(O)OP(=O)(O)OP(=O)(O)O)[C@@H](O)[C@H]2O)c(=O)[nH]1 [guanosine triphosphate]
# Experiment: NP40-soluble protein abundance relative to vehicle (solubility fold change) (ratio); higher = more soluble protein in presence of GTP
# Procedure, shortened: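 Data come from three independent experiments in which Dounce-homogenised Jurkat crude lysate was treated at eight concentrations from 0.1 to 10 mM. Treatment ran 10 min at room temperature and then 3 min at 37 °C, after which 0.8% NP40 and benzonase were added for 60 min at 4 °C before ultracentrifugation. The supernatant underwent TMT labelling and LC-MS/MS, and vsn-normalised intensities were expressed as fold change against the detergent-processed vehicle in each replicate.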
# Chain of UniProt Q8IY18 (Q8IY18 whole entry): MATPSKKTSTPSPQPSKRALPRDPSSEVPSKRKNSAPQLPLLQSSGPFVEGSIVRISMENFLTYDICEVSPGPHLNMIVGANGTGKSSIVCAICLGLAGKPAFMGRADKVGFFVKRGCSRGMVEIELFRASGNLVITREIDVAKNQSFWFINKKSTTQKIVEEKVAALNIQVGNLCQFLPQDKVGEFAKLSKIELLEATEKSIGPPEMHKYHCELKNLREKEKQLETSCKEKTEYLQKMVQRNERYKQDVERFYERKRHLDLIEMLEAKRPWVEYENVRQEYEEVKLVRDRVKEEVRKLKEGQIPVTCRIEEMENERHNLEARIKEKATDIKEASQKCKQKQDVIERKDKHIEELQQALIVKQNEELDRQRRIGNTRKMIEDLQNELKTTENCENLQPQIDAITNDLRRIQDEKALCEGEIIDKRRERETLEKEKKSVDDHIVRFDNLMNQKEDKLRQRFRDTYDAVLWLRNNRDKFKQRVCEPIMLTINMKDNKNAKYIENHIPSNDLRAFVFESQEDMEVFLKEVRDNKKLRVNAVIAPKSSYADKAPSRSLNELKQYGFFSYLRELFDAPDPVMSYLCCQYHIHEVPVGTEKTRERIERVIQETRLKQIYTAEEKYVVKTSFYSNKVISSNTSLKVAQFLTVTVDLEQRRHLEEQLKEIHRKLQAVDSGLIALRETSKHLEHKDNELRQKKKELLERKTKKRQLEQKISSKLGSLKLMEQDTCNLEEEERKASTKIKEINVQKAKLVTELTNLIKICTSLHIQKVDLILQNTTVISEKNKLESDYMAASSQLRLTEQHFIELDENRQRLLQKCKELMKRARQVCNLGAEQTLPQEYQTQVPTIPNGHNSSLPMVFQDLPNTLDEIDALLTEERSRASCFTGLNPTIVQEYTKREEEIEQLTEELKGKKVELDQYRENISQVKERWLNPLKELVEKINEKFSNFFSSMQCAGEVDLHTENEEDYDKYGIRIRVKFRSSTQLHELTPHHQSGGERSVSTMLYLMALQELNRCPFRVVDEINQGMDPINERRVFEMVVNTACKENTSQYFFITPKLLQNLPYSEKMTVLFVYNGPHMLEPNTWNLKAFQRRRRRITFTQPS
# Chain of UniProt Q13619 (Q13619 whole entry): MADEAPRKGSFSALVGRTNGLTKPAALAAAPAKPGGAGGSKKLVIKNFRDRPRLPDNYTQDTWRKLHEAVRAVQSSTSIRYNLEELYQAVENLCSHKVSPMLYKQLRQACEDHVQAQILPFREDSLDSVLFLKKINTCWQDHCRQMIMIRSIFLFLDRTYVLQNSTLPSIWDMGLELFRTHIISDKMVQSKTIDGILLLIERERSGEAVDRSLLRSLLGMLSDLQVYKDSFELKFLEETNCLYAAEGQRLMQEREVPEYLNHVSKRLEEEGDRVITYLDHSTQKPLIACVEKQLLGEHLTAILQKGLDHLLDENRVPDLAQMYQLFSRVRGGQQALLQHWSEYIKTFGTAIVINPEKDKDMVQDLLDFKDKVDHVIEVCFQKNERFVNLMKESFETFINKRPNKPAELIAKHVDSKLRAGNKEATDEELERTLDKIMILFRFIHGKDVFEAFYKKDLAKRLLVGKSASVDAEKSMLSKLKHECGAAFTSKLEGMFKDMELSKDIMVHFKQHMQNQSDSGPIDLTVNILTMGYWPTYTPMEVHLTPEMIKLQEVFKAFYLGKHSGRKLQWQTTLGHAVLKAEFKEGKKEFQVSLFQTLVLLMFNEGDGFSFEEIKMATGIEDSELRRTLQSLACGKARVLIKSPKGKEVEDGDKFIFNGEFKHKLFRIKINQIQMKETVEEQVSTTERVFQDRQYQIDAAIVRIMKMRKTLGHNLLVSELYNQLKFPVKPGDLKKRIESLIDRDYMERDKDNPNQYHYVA
# Chain of UniProt Q68E01 (Q68E01 whole entry): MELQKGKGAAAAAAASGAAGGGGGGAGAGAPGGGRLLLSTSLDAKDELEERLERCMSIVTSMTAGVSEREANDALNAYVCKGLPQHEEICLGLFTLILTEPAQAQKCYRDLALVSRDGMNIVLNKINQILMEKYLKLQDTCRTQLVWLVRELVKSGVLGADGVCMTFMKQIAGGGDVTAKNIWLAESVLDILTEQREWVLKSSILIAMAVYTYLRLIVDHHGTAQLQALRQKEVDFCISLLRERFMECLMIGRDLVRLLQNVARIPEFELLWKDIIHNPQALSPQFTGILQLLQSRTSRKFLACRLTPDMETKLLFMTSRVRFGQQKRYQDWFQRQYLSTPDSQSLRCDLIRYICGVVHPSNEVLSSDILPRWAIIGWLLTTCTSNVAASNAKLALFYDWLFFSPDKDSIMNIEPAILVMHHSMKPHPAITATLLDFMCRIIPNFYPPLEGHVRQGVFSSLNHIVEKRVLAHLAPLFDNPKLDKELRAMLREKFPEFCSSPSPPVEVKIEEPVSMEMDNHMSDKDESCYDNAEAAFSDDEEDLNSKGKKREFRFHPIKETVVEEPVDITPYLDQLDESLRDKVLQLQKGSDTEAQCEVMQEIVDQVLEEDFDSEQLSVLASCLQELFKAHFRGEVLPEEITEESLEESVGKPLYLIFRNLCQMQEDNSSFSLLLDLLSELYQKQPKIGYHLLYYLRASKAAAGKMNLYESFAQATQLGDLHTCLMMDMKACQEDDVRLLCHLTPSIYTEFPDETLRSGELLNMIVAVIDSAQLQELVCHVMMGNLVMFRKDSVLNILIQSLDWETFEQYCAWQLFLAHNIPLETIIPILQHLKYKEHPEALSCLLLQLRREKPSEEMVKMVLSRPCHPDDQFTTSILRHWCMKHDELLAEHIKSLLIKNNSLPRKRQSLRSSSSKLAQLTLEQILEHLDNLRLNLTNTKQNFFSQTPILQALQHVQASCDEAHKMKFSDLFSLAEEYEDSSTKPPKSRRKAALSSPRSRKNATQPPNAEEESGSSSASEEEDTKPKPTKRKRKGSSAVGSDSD
# Chain of UniProt P78563 (P78563 whole entry): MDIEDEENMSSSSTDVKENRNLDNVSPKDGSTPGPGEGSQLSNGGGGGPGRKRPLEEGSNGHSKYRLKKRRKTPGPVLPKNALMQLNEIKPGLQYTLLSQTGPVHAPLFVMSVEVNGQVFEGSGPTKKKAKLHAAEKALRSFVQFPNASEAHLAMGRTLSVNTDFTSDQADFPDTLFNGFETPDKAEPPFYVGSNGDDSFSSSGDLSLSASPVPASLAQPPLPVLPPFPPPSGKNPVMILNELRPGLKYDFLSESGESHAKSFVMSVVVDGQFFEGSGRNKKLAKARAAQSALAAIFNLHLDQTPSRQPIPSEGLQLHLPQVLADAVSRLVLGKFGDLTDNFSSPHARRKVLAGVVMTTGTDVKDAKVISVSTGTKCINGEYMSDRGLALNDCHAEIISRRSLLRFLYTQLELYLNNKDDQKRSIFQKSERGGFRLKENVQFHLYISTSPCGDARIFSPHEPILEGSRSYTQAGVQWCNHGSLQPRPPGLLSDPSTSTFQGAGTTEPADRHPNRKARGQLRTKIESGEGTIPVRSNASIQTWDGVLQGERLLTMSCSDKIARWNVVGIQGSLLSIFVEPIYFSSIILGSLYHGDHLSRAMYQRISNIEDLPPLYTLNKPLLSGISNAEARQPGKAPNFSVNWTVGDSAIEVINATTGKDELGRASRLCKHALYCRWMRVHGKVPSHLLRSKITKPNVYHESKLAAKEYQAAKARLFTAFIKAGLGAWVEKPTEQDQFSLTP
# Chain of UniProt Q12788 (Q12788 whole entry): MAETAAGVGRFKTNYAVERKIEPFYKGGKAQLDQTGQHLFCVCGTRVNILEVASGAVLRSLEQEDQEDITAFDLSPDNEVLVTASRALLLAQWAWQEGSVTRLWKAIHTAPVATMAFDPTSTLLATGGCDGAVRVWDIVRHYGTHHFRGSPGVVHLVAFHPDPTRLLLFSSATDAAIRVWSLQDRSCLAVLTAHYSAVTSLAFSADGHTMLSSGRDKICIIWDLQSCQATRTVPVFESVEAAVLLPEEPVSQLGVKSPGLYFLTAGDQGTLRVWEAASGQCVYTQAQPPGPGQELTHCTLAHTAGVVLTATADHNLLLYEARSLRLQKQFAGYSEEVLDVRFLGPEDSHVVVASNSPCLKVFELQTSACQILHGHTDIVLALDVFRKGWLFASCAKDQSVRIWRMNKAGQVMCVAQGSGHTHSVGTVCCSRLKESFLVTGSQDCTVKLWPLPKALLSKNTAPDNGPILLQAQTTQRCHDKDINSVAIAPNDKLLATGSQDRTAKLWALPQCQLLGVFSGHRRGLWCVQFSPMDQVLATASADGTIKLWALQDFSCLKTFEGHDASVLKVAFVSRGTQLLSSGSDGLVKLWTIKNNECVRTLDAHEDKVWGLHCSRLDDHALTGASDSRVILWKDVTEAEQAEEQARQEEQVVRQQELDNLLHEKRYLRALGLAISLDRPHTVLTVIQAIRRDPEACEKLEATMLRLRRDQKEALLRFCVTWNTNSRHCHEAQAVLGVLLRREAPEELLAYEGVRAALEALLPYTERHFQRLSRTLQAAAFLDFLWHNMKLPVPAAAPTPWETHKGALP
# Chain of UniProt Q6NW34 (Q6NW34 whole entry): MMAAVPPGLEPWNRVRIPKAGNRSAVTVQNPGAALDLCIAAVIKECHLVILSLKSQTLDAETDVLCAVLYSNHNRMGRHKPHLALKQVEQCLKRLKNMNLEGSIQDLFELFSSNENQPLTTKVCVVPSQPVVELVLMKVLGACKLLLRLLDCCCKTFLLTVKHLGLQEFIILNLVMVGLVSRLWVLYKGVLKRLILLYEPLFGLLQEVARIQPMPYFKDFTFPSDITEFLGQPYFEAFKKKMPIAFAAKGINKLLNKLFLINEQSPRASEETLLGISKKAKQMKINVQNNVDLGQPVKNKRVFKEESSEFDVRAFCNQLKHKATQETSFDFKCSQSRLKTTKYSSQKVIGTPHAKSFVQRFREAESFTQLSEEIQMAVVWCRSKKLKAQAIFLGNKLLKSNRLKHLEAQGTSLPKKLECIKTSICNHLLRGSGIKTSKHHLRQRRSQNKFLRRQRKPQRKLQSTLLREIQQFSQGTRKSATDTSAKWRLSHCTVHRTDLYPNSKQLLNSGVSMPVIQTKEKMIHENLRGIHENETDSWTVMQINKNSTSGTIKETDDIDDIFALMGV
Target,NP40-soluble protein abundance (concentration: 0.1mM),NP40-soluble protein abundance (concentration: 0.5mM),NP40-soluble protein abundance (concentration: 1mM),NP40-soluble protein abundance (concentration: 2mM),NP40-soluble protein abundance (concentration: 4mM),NP40-soluble protein abundance (concentration: 6mM),NP40-soluble protein abundance (concentration: 8mM),NP40-soluble protein abundance (concentration: 10mM)
UniProt P78563|P78563-2|P78563-3|P78563-4|P78563-5|P78563-6,1.05 ± 0.12,1.03 ± 0.13,1.007 ± 0.0033,1.07 ± 0.053,1.11 ± 0.044,1.16 ± 0.062,1.15 ± 0.031,1.16 ± 0.1
BOLA3 (UniProt Q53S33),0.893 ± 0.02,0.843 ± 0.047,0.962 ± 0.065,0.982 ± 0.03,0.953 ± 0.022,0.966 ± 0.061,0.925 ± 0.09,1.01 ± 0.042
TBL3 (UniProt Q12788),1.18 ± 0.1,1.16 ± 0.14,1.11 ± 0.058,1.36 ± 0.15,1.59 ± 0.19,1.65 ± 0.17,1.72 ± 0.21,1.7 ± 0.26
C15orf40 (UniProt Q8WUR7),1.02 ± 0.1,1.02 ± 0.084,1.03 ± 0.034,1.05 ± 0.12,1.04 ± 0.13,1.01 ± 0.097,1.11 ± 0.061,1.17 ± 0.12
CUL4A (UniProt Q13619),1.07 ± 0.041,1.09 ± 0.077,1.02 ± 0.045,1.03 ± 0.11,0.989 ± 0.09,0.987 ± 0.076,0.987 ± 0.061,0.934 ± 0.042
UniProt P62195,1.03 ± 0.069,1.08 ± 0.12,1.04 ± 0.14,1.07 ± 0.17,1.06 ± 0.15,1.08 ± 0.19,1.06 ± 0.16,0.977 ± 0.15
EIF3A (UniProt Q14152),1.05 ± 0.031,1.08 ± 0.018,1.09 ± 0.062,1.18 ± 0.12,1.38 ± 0.23,1.53 ± 0.28,1.74 ± 0.34,1.94 ± 0.38
ITPK1 (UniProt Q13572),0.997 ± 0.085,0.965 ± 0.064,0.904 ± 0.095,0.981 ± 0.077,0.981 ± 0.15,0.943 ± 0.18,0.924 ± 0.13,0.953 ± 0.09
UniProt Q6NW34|Q6NW34-2,0.848 ± 0.051,0.888 ± 0.08,0.881 ± 0.074,0.85 ± 0.031,0.839 ± 0.071,0.929 ± 0.032,0.871 ± 0.059,0.93 ± 0.012
UniProt Q8WUQ7|Q8WUQ7-2,0.975 ± 0.11,1.02 ± 0.12,0.967 ± 0.13,1.02 ± 0.14,1.09 ± 0.13,1.12 ± 0.095,1.12 ± 0.03,1.19 ± 0.11
ALDH16A1 (UniProt Q8IZ83),1.11 ± 0.033,1.1 ± 0.076,1.13 ± 0.13,1.15 ± 0.12,1.16 ± 0.17,1.15 ± 0.15,1.16 ± 0.16,1.11 ± 0.15
NANP (UniProt Q8TBE9),1.07 ± 0.15,0.981 ± 0.11,0.954 ± 0.14,0.982 ± 0.16,0.904 ± 0.12,0.877 ± 0.14,0.891 ± 0.2,0.861 ± 0.15
UniProt Q16643|Q16643-2|Q16643-3,0.894 ± 0.061,0.888 ± 0.11,0.903 ± 0.11,0.905 ± 0.11,1.08 ± 0.1,1.24 ± 0.11,1.52 ± 0.15,1.81 ± 0.12
UniProt P60891,1.03 ± 0.072,1.15 ± 0.18,1.18 ± 0.22,1.26 ± 0.25,1.29 ± 0.23,1.3 ± 0.28,1.28 ± 0.27,1.26 ± 0.23
UniProt Q5SRE5|Q5SRE5-2,1.17 ± 0.11,1.13 ± 0.051,1.03 ± 0.13,1.01 ± 0.13,1.13 ± 0.024,1.11 ± 0.088,1.03 ± 0.029,1.08 ± 0.046
EIF3I (UniProt Q13347),1.02 ± 0.04,1.03 ± 0.091,0.993 ± 0.089,1.04 ± 0.15,1.13 ± 0.19,1.26 ± 0.26,1.32 ± 0.23,1.4 ± 0.29
UniProt Q00653|Q00653-4,0.995 ± 0.032,0.997 ± 0.021,0.959 ± 0.013,0.955 ± 0.037,0.96 ± 0.048,0.931 ± 0.016,0.966 ± 0.04,0.94 ± 0.045
UniProt Q68E01|Q68E01-2,1.01 ± 0.028,1.01 ± 0.026,1.03 ± 0.027,1.03 ± 0.03,1.08 ± 0.026,1.12 ± 0.053,1.11 ± 0.036,1.11 ± 0.021
SMC5 (UniProt Q8IY18),1.026 ± 0.0089,1.06 ± 0.036,1.03 ± 0.025,1.02 ± 0.03,1.009 ± 0.0054,1.04 ± 0.019,1.05 ± 0.031,1.03 ± 0.021
UniProt Q8IX12|Q8IX12-2,0.993 ± 0.042,0.985 ± 0.027,1.004 ± 0.0041,0.996 ± 0.03,1.08 ± 0.056,1.12 ± 0.06,1.17 ± 0.077,1.14 ± 0.059
HNRNPA1L2 (UniProt Q32P51),1.34 ± 0.52,1.32 ± 0.58,1.8 ± 0.79,1.49 ± 0.44,1.47 ± 0.51,1.67 ± 0.65,1.92 ± 0.8,1.58 ± 0.35
UniProt Q53EL6|Q53EL6-2,0.992 ± 0.14,1.08 ± 0.18,1.12 ± 0.24,1.23 ± 0.34,1.45 ± 0.45,1.66 ± 0.47,1.81 ± 0.48,2.16 ± 0.58
